# This is part of a sample that, as a whole, favours compounds with a hit. Of some 83,000 tested, about 20% had one in any assay.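 Single-dose data. Exposure time 48 hours. Values below 10 considered active.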 Unmarked numbers belong to inactive results. Calls of active or inactive are those of the source.
# Assays:
# Test in all cases: NCI-60 one-dose screen, 48 h (100 = growth as untreated, 0 = no growth, -100 = all killed)
# Settings in all cases: 10 µM unless noted
# NCI-H23 lung = test system: NCI-H23 lung
# NCI-H226 lung = test system: NCI-H226 lung
# NCI-H322M lung = test system: NCI-H322M lung
# HOP-62 NSCLC = test system: HOP-62 NSCLC
# NCI-H460 lung = test system: NCI-H460 lung
# NCI-H522 lung = test system: NCI-H522 lung
# A549/ATCC NSCLC = test system: A549/ATCC NSCLC
# 786-0 renal = test system: 786-0 renal
# COLO 205 colon = test system: COLO 205 colon
# DU-145 prostate = test system: DU-145 prostate
# K-562 leukemia = test system: K-562 leukemia
# MALME-3M melanoma = test system: MALME-3M melanoma
# MDA-MB-231 breast = test system: MDA-MB-231 breast
# RXF 393 renal = test system: RXF 393 renal
# SF-268 CNS = test system: SF-268 CNS
# SF-295 CNS = test system: SF-295 CNS
# SF-539 CNS = test system: SF-539 CNS
# UACC-257 melanoma = test system: UACC-257 melanoma
# M14 melanoma = test system: M14 melanoma
# HCT-15 colon = test system: HCT-15 colon
Structure (SMILES),growth (NCI-H23 lung),growth (NCI-H226 lung),growth (NCI-H322M lung),growth (HOP-62 NSCLC),growth (NCI-H460 lung),growth (NCI-H522 lung),growth (A549/ATCC NSCLC),growth (786-0 renal),growth (COLO 205 colon),growth (DU-145 prostate),growth (K-562 leukemia),growth (MALME-3M melanoma),growth (MDA-MB-231 breast),growth (RXF 393 renal),growth (SF-268 CNS),growth (SF-295 CNS),growth (SF-539 CNS),growth (UACC-257 melanoma),growth (M14 melanoma),growth (HCT-15 colon)
CCCCc1nc(Cl)c(CO)n1Cc1ccc(-c2ccccc2-c2nn[nH]n2)cc1,106%,99.3%,97.1%,97.7%,108%,92.8%,105%,106%,96.6%,110%,105%,101%,99.1%,105%,115%,99.9%,100%,104%,101%,106%
CCN1C2=C(SC(=S)C1=C1SC(C(=O)OC)=C(C(=O)OC)S1)SC(=Nc1ccc(OC)cc1)C2=O,-42.5% (active),-66.7% (active),48.4%,-13.7% (active),-47.5% (active),-15.2% (active),17.7%,-64.6% (active),-3.6% (active),-46.1% (active),7.47% (active),-28% (active),4.53% (active),-87.7% (active),1.48% (active),2.33% (active),-24.1% (active),-55.1% (active),-54.7% (active),-20.7% (active)
COc1ccc(-c2nn(-c3ccccc3)cc2/C=C2\SC(=S)N(CCc3ccc(O)cc3)C2=O)cc1,89.2%,86.7%,88.6%,97.1%,81.7%,64.7%,81.2%,93.7%,108%,93.3%,66%,85.1%,75.4%,92.5%,81.4%,80.2%,87.2%,93.7%,91.3%,77.7%
CC(=O)O[C@H]1C(=O)[C@@]2(C)C([C@H](OC(=O)c3ccccc3)[C@]3(O)C[C@H](OC(=O)[C@H](O)[C@@H](NC(=O)c4ccccc4)c4ccccc4)C(C)=C1C3(C)C)[C@]1(OC(C)=O)CO[C@@H]1C[C@@H]2O (stereo not given in full),27.9%,44.8%,28.1%,24.6%,7.33% (active),-25.2% (active),13.1%,17.6%,1.91% (active),-36.8% (active),12.5%,57.3%,17%,-17.9% (active),30.2%,-8.51% (active),13.1%,45%,20%,23.7%
Cc1cc(C)n(C(=O)c2nn(-c3ccc(Cl)cc3)cc2O)n1,9.42% (active),44.9%,37.2%,47.8%,5.55% (active),59.6%,11.6%,95.7%,106%,30%,6.26% (active),117%,77.4%,39.1%,39.9%,-4.15% (active),39.1%,82.5%,45.7%,50.2%
Cc1cc(N2CCOCC2)nc(N2CCOCC2)n1,94.6%,110%,92.2%,82.2%,99.4%,78.6%,98.1%,92.7%,118%,117%,112%,107%,114%,118%,100%,113%,97.5%,105%,105%,102%
O=C1OCC/C1=C\OCCCO/C=C1\CCOC1=O,102%,103%,100%,122%,107%,98.3%,98.7%,102%,141%,115%,107%,95.2%,107%,117%,109%,106%,105%,106%,110%,98.1%
COc1ccc(C(=O)Nc2nc(-c3ccc(Cl)cc3)cs2)cc1,114%,95.6%,86.8%,90.8%,105%,105%,100%,108%,102%,111%,104%,111%,105%,97.1%,105%,97.5%,93%,98.5%,113%,94.9%
O=[N+]([O-])c1ccc(Oc2cccc(C(F)(F)F)c2)c([N+](=O)[O-])c1,27.7%,47.6%,90.3%,101%,95.6%,-16% (active),97.2%,47.5%,2.36% (active),95.2%,11.2%,52.3%,19.7%,53.6%,32.2%,108%,36.9%,53.7%,9.6% (active),19%
O=C1NCN(c2ccccc2)C12CCN(CCCC(c1ccc(F)cc1)c1ccc(F)cc1)CC2,72.9%,94.1%,60.4%,82.9%,37.3%,61.2%,57.8%,49.2%,27.1%,76%,6.41% (active),39.9%,78%,39.9%,71.4%,17.1%,50.9%,-15.8% (active),9.99% (active),49.6%
CCn1c2c(c3ccccc31)SC1c3cccn3CCN1C2=S (stereo not given),93.7%,108%,89.8%,103%,98.9%,82.1%,88.5%,102%,109%,102%,105%,112%,96.7%,151%,96.4%,106%,97.9%,98%,94.4%,82.3%
O=C(Nc1ccc(Nc2ccncc2)cc1)c1ccc(Nc2ccnc3ccc([N+](=O)[O-])cc23)cc1[N+](=O)[O-],83%,103%,89.5%,127%,44.9%,43.2%,35.2%,50.1%,122%,56.8%,107%,-49.8% (active),94.9%,35.9%,-11.6% (active),19.4%,53.3%,70.9%,92.7%,86.7%
O=C(Oc1ccc[nH]c1=O)c1cccc(Cl)c1,95.6%,109%,99.9%,90.5%,100%,95.3%,101%,90.7%,84.4%,113%,104%,104%,103%,163%,101%,108%,88.2%,113%,95.8%,91.2%
O=C1NCN(CCO)CN1,98.6%,105%,94.2%,85.1%,105%,103%,101%,90.4%,120%,117%,111%,92.6%,125%,107%,108%,113%,93.3%,96.7%,96.7%,109%
